From PMC12820563, “FoxP3 forms a head-to-head dimer in vivo and stabilizes its multimerization on adjacent microsatellites” come the findings set out here.

Whole data set: some 16,000 sequences, median “rpm ratio (pull-down/input)” near 0.5, cut for the highest 2% near 5.5. For the sample, the highest values were picked, then their nearest neighbours and some sequences at random.

The assay addresses T1, MBP-FoxP3dN (Mus musculus, UniProt Q99JB6 188-423).
T1 sequence: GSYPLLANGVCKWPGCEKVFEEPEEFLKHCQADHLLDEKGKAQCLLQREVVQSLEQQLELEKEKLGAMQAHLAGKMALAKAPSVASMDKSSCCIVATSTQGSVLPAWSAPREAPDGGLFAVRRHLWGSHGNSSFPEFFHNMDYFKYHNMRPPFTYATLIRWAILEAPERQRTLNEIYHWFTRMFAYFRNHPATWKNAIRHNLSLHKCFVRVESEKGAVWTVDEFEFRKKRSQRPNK
The assay is described as follows: PD-seq (MBP pull-down with sequencing); 20 mM Tris-HCl pH 7.5, 100 mM NaCl, 1.5 mM MgCl2, 0.4 uM protein, 0.1 uM dsDNA library, 30 min, room temperature, amylose pull-down; high values mean tight binding. To be noted: protein: recombinant; tags: His6-MBP; chain copies: 2; dsDNA, one strand shown. In outline:
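In Tris pH 7.5 buffer with NaCl and MgCl2, 0.4 µM His6-MBP-tagged mouse FoxP3 or FoxP1 fragment lacking the N-terminus, from E. coli, met 0.1 µM Klenow-filled double-stranded degenerate DNA library for 30 min at room temperature. Three washes on amylose resin followed capture of the complexes, then proteinase K release of DNA, PCR barcoding and Illumina sequencing. Binding is taken as pooled-replicate reads-per-million enrichment of pull-down relative to input.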
As to “GATGATTGTTCTCCCAGCTGATGAATTCGATATTTCGAGTAAACAAATTTTCCTAATCTTTCTGTTCAAGCGCCATCTAC”, the binding signal was 1.79 RPM ratio (pull-down/input). As for “GATGATTGTTCTCCCAGCTGATGAATTAGCTGCTTCGAGTAAACAAATTTTCCTAATCTTTCTGTTCAAGCGCCATCTAC”, the figure is 0.674 RPM ratio (pull-down/input); as for “GATGATTGTTCTCCCAGCTGATGAATTTTGCCATTCGAGTAAACAAATTTTCCTAATCTTTCTGTTCAAGCGCCATCTAC”, 5.66 RPM ratio (pull-down/input).

With “GATGATTGTTCTCCCAGCTGATGAATTAGGCAGCTCGAGTAAACAAATTTTCCTAATCTTTCTGTTCAAGCGCCATCTAC”, the binding signal was 1.13 RPM ratio (pull-down/input). For “GATGATTGTTCTCCCAGCTGATGAATTTTCCGCATCGAGTAAACAAATTTTCCTAATCTTTCTGTTCAAGCGCCATCTAC”, the binding signal was 1.07 RPM ratio (pull-down/input). On to “GATGATTGTTCTCCCAGCTGATGAATTTAGCTACTCGAGTAAACAAATTTTCCTAATCTTTCTGTTCAAGCGCCATCTAC”, for which the binding signal is 1.83 RPM ratio (pull-down/input). As to “GATGATTGTTCTCCCAGCTGATGAATTTTTGTACTCGAGTAAACAAATTTTCCTAATCTTTCTGTTCAAGCGCCATCTAC”, the binding signal is 0.489 RPM ratio (pull-down/input).

In the case of “GATGATTGTTCTCCCAGCTGATGAATTCTGGGGGTCGAGTAAACAAATTTTCCTAATCTTTCTGTTCAAGCGCCATCTAC”, the binding signal is 0.456 RPM ratio (pull-down/input). In the case of “GATGATTGTTCTCCCAGCTGATGAATTTCCACGATCGAGTAAACAAATTTTCCTAATCTTTCTGTTCAAGCGCCATCTAC” it was 0.211 RPM ratio (pull-down/input). As for “GATGATTGTTCTCCCAGCTGATGAATTGTGCCTGTCGAGTAAACAAATTTTCCTAATCTTTCTGTTCAAGCGCCATCTAC”, the figure is 6.42 RPM ratio (pull-down/input); as for “GATGATTGTTCTCCCAGCTGATGAATTTCGGAGGTCGAGTAAACAAATTTTCCTAATCTTTCTGTTCAAGCGCCATCTAC”, 0.25 RPM ratio (pull-down/input). As for “GATGATTGTTCTCCCAGCTGATGAATTTGTATCATCGAGTAAACAAATTTTCCTAATCTTTCTGTTCAAGCGCCATCTAC”, the figure is 5.48 RPM ratio (pull-down/input); as for “GATGATTGTTCTCCCAGCTGATGAATTGAATCACTCGAGTAAACAAATTTTCCTAATCTTTCTGTTCAAGCGCCATCTAC”, 0.551 RPM ratio (pull-down/input); as for “GATGATTGTTCTCCCAGCTGATGAATTGAGGCCGTCGAGTAAACAAATTTTCCTAATCTTTCTGTTCAAGCGCCATCTAC”, 0.905 RPM ratio (pull-down/input).

“GATGATTGTTCTCCCAGCTGATGAATTTTTTATGTCGAGTAAACAAATTTTCCTAATCTTTCTGTTCAAGCGCCATCTAC”: the binding signal was 0.31 RPM ratio (pull-down/input). With “GATGATTGTTCTCCCAGCTGATGAATTTGTTGTATCGAGTAAACAAATTTTCCTAATCTTTCTGTTCAAGCGCCATCTAC”, the binding signal was 7.55 RPM ratio (pull-down/input).

Regarding “GATGATTGTTCTCCCAGCTGATGAATTAAACGCATCGAGTAAACAAATTTTCCTAATCTTTCTGTTCAAGCGCCATCTAC”, the binding signal was 1.19 RPM ratio (pull-down/input). As for “GATGATTGTTCTCCCAGCTGATGAATTCGGACCATCGAGTAAACAAATTTTCCTAATCTTTCTGTTCAAGCGCCATCTAC”, the figure is 0.399 RPM ratio (pull-down/input). As for “GATGATTGTTCTCCCAGCTGATGAATTGCTTTATTCGAGTAAACAAATTTTCCTAATCTTTCTGTTCAAGCGCCATCTAC”, the figure is 1.09 RPM ratio (pull-down/input); as for “GATGATTGTTCTCCCAGCTGATGAATTATGCATGTCGAGTAAACAAATTTTCCTAATCTTTCTGTTCAAGCGCCATCTAC”, 6.46 RPM ratio (pull-down/input); as for “GATGATTGTTCTCCCAGCTGATGAATTTTATGCATCGAGTAAACAAATTTTCCTAATCTTTCTGTTCAAGCGCCATCTAC”, 1.54 RPM ratio (pull-down/input). In the case of “GATGATTGTTCTCCCAGCTGATGAATTCGGTAGGTCGAGTAAACAAATTTTCCTAATCTTTCTGTTCAAGCGCCATCTAC”, the binding signal is 0.485 RPM ratio (pull-down/input). For the sequence “GATGATTGTTCTCCCAGCTGATGAATTTGTAGCATCGAGTAAACAAATTTTCCTAATCTTTCTGTTCAAGCGCCATCTAC”, the binding signal is 4.88 RPM ratio (pull-down/input). As for “GATGATTGTTCTCCCAGCTGATGAATTCGAACTTTCGAGTAAACAAATTTTCCTAATCTTTCTGTTCAAGCGCCATCTAC”, the binding signal is 0.271 RPM ratio (pull-down/input). In the case of “GATGATTGTTCTCCCAGCTGATGAATTTAATACATCGAGTAAACAAATTTTCCTAATCTTTCTGTTCAAGCGCCATCTAC”, the binding signal is 0.619 RPM ratio (pull-down/input).

Take “GATGATTGTTCTCCCAGCTGATGAATTAATGAGATCGAGTAAACAAATTTTCCTAATCTTTCTGTTCAAGCGCCATCTAC”: the binding signal is 0.246 RPM ratio (pull-down/input). “GATGATTGTTCTCCCAGCTGATGAATTGAATGTGTCGAGTAAACAAATTTTCCTAATCTTTCTGTTCAAGCGCCATCTAC”: the binding signal is 1.26 RPM ratio (pull-down/input).

For the sequence “GATGATTGTTCTCCCAGCTGATGAATTAAATACATCGAGTAAACAAATTTTCCTAATCTTTCTGTTCAAGCGCCATCTAC”, the binding signal was 0.687 RPM ratio (pull-down/input). Consider “GATGATTGTTCTCCCAGCTGATGAATTACACAACTCGAGTAAACAAATTTTCCTAATCTTTCTGTTCAAGCGCCATCTAC”, for which the binding signal was 0.854 RPM ratio (pull-down/input).

In the case of “GATGATTGTTCTCCCAGCTGATGAATTACACTATTCGAGTAAACAAATTTTCCTAATCTTTCTGTTCAAGCGCCATCTAC”, the binding signal is 0.606 RPM ratio (pull-down/input). In the case of “GATGATTGTTCTCCCAGCTGATGAATTTGCATCTTCGAGTAAACAAATTTTCCTAATCTTTCTGTTCAAGCGCCATCTAC” it was 7.16 RPM ratio (pull-down/input). In the case of “GATGATTGTTCTCCCAGCTGATGAATTCGTTTGTTCGAGTAAACAAATTTTCCTAATCTTTCTGTTCAAGCGCCATCTAC” it was 5.83 RPM ratio (pull-down/input). As for “GATGATTGTTCTCCCAGCTGATGAATTGTGTTGTTCGAGTAAACAAATTTTCCTAATCTTTCTGTTCAAGCGCCATCTAC”, the figure is 8.43 RPM ratio (pull-down/input).
